Records with an inconclusive call do not appear. Activity calls are given as the source filed them. Calls come from the whole dose curve; as a rule, active = well fitted curve in the direction sought with a large enough effect; inconclusive = small, poorly fitted or top-dose-only effect, or another doubt; inactive = no such curve, though single readings can be large; an effect the other way counts as inactive or inconclusive.

The target of assay [1] is Glutaminase kidney isoform, mitochondrial (Homo sapiens) (UniProt O94925). Description: qHTS for Inhibitors of Glutaminase (GLS): LOPAC Validation (AID 624146).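 Note: glutamate product detected by oxidase and peroxidase coupled Amplex red fluorescence gain; series mostly up to about 46 µM; nearly all actives have a fitted effect of over 60% in size.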 An outline of the steps: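 Two-point fluorescence kinetic (t0, 30 min RT) for hKGA; glutamate detected via glutamate oxidase–HRP–Amplex Red. Substrate: 1 mM L-glutamine solution; buffer 45 mM KH2PO4, pH 8.2.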
On the technique in general: In qHTS, concentration-response curves come from the screen itself.

Assay [2] can be described thus: qHTS of Trypanosoma Brucei Inhibitors: LOPAC Validation (AID 624147). Note: potency is the fitted concentration of half-maximal effect. An outline of the steps: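 Assay buffer: 50 mM TEA pH 7.2, 100 mM KCl, 10 mM MgCl2, 0.05% BSA, 0.01% Tween-20. Pyruvate kinase from T. brucei plus substrate met compound, then ADP (130 uM final). Luminescence was read post 45 min RT.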
The target in assay [3] is Glucagon-like peptide 1 receptor (Homo sapiens) (UniProt P43220). Description: qHTS of GLP-1 Receptor Agonists: LOPAC Validation (AID 624148).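 Note: higher luminescence signal means agonism.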 An outline of the steps: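 HEK293 cells stably co-expressing a cAMP-responsive luciferase reporter and a hypersensitive GLP-1R were plated 12 h at 37 °C and exposed to compounds for 4-6 hr at 37 °C, 5% CO2. Luminescence was read 12 min after adding detection reagent.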

A short description of assay [4]: qHTS of Nrf2 Activators: LOPAC Validation (AID 624149). An outline of the steps: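 ARE reporter activation measured in AREc32 firefly luciferase cells after 24 hr compound exposure; Steady-Glo luminescence.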
The nature of assay [5]: HTS Assay for Allosteric Antagonists of the Human D2 Dopamine Receptor: Hit Validation in HTRF (AID 624455).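 Note: stable D1 dopamine receptor cell line scored for blocking the D1 response.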 An outline of the steps:
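Signal from an HTRF read-out in D1-expressing stable cells gave hit activity as inhibition of the D1 response.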
For orientation: TR-FRET usually uses a lanthanide donor and a delayed reading to cut background.

Chain of Glutaminase kidney isoform, mitochondrial (Homo sapiens) (O94925 whole entry, looked up, canonical isoform): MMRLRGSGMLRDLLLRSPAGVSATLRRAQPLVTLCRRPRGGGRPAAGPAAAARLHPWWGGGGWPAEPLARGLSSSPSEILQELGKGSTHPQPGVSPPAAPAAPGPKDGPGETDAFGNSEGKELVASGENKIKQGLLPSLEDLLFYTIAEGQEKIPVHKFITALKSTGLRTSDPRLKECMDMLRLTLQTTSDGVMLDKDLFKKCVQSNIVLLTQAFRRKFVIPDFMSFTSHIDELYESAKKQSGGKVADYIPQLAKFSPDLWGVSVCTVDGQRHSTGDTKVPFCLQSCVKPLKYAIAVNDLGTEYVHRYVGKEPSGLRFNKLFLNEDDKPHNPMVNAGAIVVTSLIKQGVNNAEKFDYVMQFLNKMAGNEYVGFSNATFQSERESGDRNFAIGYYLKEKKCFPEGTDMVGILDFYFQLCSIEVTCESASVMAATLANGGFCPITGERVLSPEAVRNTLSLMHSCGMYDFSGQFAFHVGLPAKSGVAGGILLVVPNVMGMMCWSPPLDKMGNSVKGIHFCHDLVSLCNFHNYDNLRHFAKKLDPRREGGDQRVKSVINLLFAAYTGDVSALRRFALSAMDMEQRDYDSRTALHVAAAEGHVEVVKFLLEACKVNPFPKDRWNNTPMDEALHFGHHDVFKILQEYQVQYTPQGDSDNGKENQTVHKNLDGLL
Chain of Glucagon-like peptide 1 receptor (Homo sapiens) (P43220 whole entry, looked up): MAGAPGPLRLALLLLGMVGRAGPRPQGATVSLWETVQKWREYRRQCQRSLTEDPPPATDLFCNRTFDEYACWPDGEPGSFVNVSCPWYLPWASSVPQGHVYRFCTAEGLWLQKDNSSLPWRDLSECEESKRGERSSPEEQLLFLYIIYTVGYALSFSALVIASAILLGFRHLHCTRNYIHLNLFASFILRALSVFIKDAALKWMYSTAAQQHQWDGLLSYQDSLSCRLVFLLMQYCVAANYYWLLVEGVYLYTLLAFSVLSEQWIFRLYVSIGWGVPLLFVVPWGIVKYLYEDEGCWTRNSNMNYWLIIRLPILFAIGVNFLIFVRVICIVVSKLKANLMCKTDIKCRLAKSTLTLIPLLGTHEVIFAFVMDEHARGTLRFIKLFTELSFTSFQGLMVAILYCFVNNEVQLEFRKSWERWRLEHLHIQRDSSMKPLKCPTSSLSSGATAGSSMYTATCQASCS

In the case of `NCCCS(=O)(=O)O`, the Potency result in assay [1], in assay [2] and in assay [5] was “inactive” each time. For the same compound, the call in assay [3] and in assay [4] was inactive.
Take `CCc1c(C(=O)NCCc2ccc(N3CCCCC3)cc2)[nH]c2ccc(Cl)cc12`: the Potency entry in assay [1], in assay [2] and in assay [5] was “inactive” in each case. Also, the compound was called inactive in assay [3] and in assay [4].
Take `CC[C@@H](C)[C@H]1O[C@]2(CC[C@H]1C)C[C@@H]1C[C@@H](CC=C(C)[C@@H](O[C@H]3C[C@H](OC)[C@@H](O[C@H]4C[C@H](OC)[C@@H](O)[C@H](C)O4)[C@H](C)O3)[C@@H](C)C=CC=C3CO[C@@H]4[C@H](O)C(C)=C[C@@H](C(=O)O1)[C@]34O)O2`: the Potency result in assay [1], in assay [2] and in assay [5] was “inactive” each time. Also, the compound was classed as inactive in assay [3] and in assay [4].
With `Cc1cc(NC(=O)Nc2ccc3c(ccn3C)c2)sn1`, the Potency entry in assay [1], in assay [2] and in assay [5] was “inactive” each time. The call in assay [3] and in assay [4] was inactive.
In the case of `Cc1ccc(O)c(N=Nc2ccccc2)n1`, the Potency entry in assay [1] and in assay [5] was “inactive” throughout. The Potency in assay [2] is 19 µM (active). In addition, the result in assay [3] and in assay [4] was inactive.
Consider `CCN1/C(=C/C(C)=O)Sc2ccc(OC)cc21`, for which the Potency entry in assay [1], in assay [2] and in assay [5] was “inactive” throughout. The result in assay [3] and in assay [4] was inactive.
In the case of `CCCCCCCCCCCCCCCC(=O)OC(CC(=O)O)C[N+](C)(C)C` (stereo not given), the Potency result in assay [1], in assay [2] and in assay [5] was “inactive” each time. The compound was called inactive in assay [3] and in assay [4].
As for `O=C(O)CC1CC(c2ccccc2)=NO1` (stereo not given), the Potency result in assay [1], in assay [2] and in assay [5] was “inactive” in each case. Further, the call in assay [3] and in assay [4] was inactive.
Turning to `OCC1O[C@H](O)C(Cl)C(O)C1O` (stereo not given in full), the Potency entry in assay [1], in assay [2] and in assay [5] was “inactive” each time. Further, in assay [4], the call was inactive.
With `c1cnc2c(c1)ccc1cccnc12`, the Potency result in assay [1], in assay [2] and in assay [5] was “inactive” throughout. Further, the call in assay [4] was inactive.
`O=C(CCCCCN1CCN(c2ccccc2-c2ccccc2)CC1)NC1CCCc2ccccc21` (stereo not given): the Potency entry in assay [1], in assay [2] and in assay [5] was “inactive” in each case. Also, the compound was classed as inactive in assay [4].
Take `N[C@@H](CC(=O)O)C(=O)O`: the Potency result in assay [1], in assay [2] and in assay [5] was “inactive” each time. The compound was called inactive in assay [4].
In the case of `O=c1[nH]c2cc(C(F)(F)F)ccc2n1-c1cc(C(F)(F)F)ccc1O`, the Potency result in assay [1], in assay [2] and in assay [5] was “inactive” each time. Moreover, in assay [4], the compound was called inactive.
Consider `NCCCCC(=O)O`, for which the Potency entry in assay [1], in assay [2] and in assay [5] was “inactive” throughout. Also, the result in assay [4] was inactive.
For the compound `COc1ccc(NC(=O)/C=C/c2ccc(Cl)cc2)cc1`, the Potency result in assay [1], in assay [2] and in assay [5] was “inactive” each time. Besides, the outcome in assay [4] was inactive.
Take `NC(=S)c1ccc[n+]([C@@H]2O[C@@H](COP(=O)([O-])OP(=O)(O)OC[C@H]3O[C@@H](n4cnc5c(N)ncnc54)[C@H](OP(=O)(O)O)[C@@H]3O)C(O)C2O)c1` (stereo not given in full): the Potency result in assay [1], in assay [2] and in assay [5] was “inactive” in each case. Besides, the compound was called inactive in assay [4].
For `CN1C2CC(OC(=O)[C@H](CO)c3ccccc3)CC1C1OC12` (stereo not given in full), the Potency result in assay [1], in assay [2] and in assay [5] was “inactive” throughout. Besides, the compound was called inactive in assay [3].
Take `CC(C)CC(NP(=O)(O)O[C@@H]1O[C@@H](C)[C@H](O)[C@@H](O)[C@H]1O)C(=O)NC(Cc1c[nH]c2ccccc12)C(=O)O` (stereo not given in full): the Potency result in assay [1], in assay [2] and in assay [5] was “inactive” throughout.
Turning to `C#C[C@]1(O)CC[C@H]2[C@@H]3CCC4=Cc5oncc5CC4(C)[C@H]3CCC21C` (stereo not given in full), the Potency result in assay [1] and in assay [2] was “inactive” in each case. In addition, the call in assay [4] was inactive.
On to `CN(C)c1nc(N)c(C(=O)N=C(N)N)nc1Cl`, for which the Potency entry in assay [1], in assay [2] and in assay [5] was “inactive” in each case.
`OC[C@H]1O[C@@H](n2cnc3c(NC4CCCC4)ncnc32)[C@H](O)[C@@H]1O`: the Potency entry in assay [1], in assay [2] and in assay [5] was “inactive” each time. Besides, the compound was classed as inactive in assay [4].
`CCCCC#Cc1nc(NC)c2ncn([C@@H]3O[C@H](CO)[C@@H](O)[C@H]3O)c2n1`: the Potency entry in assay [1], in assay [2] and in assay [5] was “inactive” each time. Also, the call in assay [4] was inactive.
As for `CCCCC/C=C\CC(O)/C=C/c1cccc(CC(O)CCCCO)n1` (stereo not given), the Potency result in assay [1], in assay [2] and in assay [5] was “inactive” throughout.
As to `NCCCCCCCCCCN`, the Potency entry in assay [1], in assay [2] and in assay [5] was “inactive” throughout. The outcome in assay [3] was inactive.

The values above are taken from PubChem BioAssay (NCATS).
